Hits are enriched below; roughly 1.8% of the tested compounds scored in any of these assays.
Ba/F3 V617F tox: reduced viability of JAK2V617F-dependent Ba/F3 cells, primary screen, JAK2V617F inhibitor project, cell-based, Ba/F3 EpoR-JAK2V617F, luminescence; ATP luminescence; inhibition, % at 5.6 µM; actives 1.1% (n = 220,000); AID 1446, 2008;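 active = inhibition above the campaign mean plus 3 SD over all tested compounds, cut at about 24% in these data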;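 note: cytokine-independent growth of Ba/F3 cells driven by EpoR plus mutant JAK2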
IEC-6 tox-1: cytotoxicity in IEC-6 intestinal epithelial cells, primary screen, cytotoxicity control for KLF5 inhibitor project, cell-based, luminescence; IEC-6 cytotoxicity, luminescence viability; inhibition, % at 5 µM; actives 0.78% (n = 290,000); AID 1825, 2009
KLF5 inhibitor: KLF5 expression inhibitors, primary screen, DLD-1 cells, luminescence; DLD-1 KLF5 promoter-luciferase reporter; inhibition, % at 5 µM; actives 0.23% (n = 290,000);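 active = inhibition above a per-plate limit of that plate's mean compound inhibition plus 3 SD, cut at about 60% in these data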;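 note: higher means less KLF5 promoter-driven luciferase light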
BaF3 tox: parental Ba/F3 cell viability inhibition, counter-screen for JAK2V617F inhibitor project, murine pro-B, CellTiter-Glo luminescence. CellTiter-Glo ATP luminescence. inhibition, % at 5.6 µM. actives 1.1% (n = 220,000);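 active = inhibition above a per-campaign cutoff, the mean inhibition of all tested compounds plus 3 SD, cut at about 27% in these data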
APP transl inh: inhibitors of APP translation via 5'UTR reporter, primary screen, APP 5'UTR luciferase, SH-SY5Y cells; SH-SY5Y APP 5'UTR-luciferase reporter, luminescence; actives 0.82% (n = 190,000); inhibition, % at 2 µM;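 active = inhibition above a set limit, derived from the sample mean plus 3 SD, cut at about 45% in these data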
KLF5 inh confirm: KLF5 expression inhibitors, confirmation, DLD-1 cells, luminescence; shares compounds with KLF5 inhibitor; DLD-1 KLF5 promoter firefly luciferase reporter; inhibition, % at 4 µM; actives 79% (n = 610); AID 1834, 2009;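 active = inhibition above a set limit taken from the earlier primary screen, cut at about 63% in these data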
IEC-6 tox-2: cytotoxicity in rat IEC-6 cells, cytotoxicity control for KLF5 inhibitor project, cell-based, luminescence, triplicate; actives 56% (n = 610); inhibition, % at 4 µM; shares compounds with KLF5 inhibitor; IEC-6 rat intestinal cells, viability luminescence; in the data active = inhibition above about 23%;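 note: cells exposed to compounds for 48 hours before viability read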
IEC-6 cytotox cf: cytotoxic compounds in IEC-6 epithelial cells, confirmation, cytotoxicity control, cell-based, luminescence. IEC-6 rat intestinal epithelial viability. actives 63% (n = 1,900). shares compounds with IEC-6 tox-1. inhibition, % at 5 µM
Each line names hits and unclear results; the compound was inactive in the other large screens (follow-up assays come after a bar, where shown). Cut-off read from the data, not from the text of the source, unless noted: active = inhibition above about 22%; inactive = the rest.

COCCCNC(=S)N/N=C/c1ccc(O)cc1O	none (no result: APP transl inh)
COc1ccc(C(=O)/C(=C\c2ccco2)N2C=CC=CC2=C(C#N)C#N)cc1	Ba/F3 V617F tox 98.6, IEC-6 tox-1 82.7, KLF5 inhibitor 69.2, BaF3 tox 100.0, APP transl inh 84.3 | KLF5 inh confirm inactive | IEC-6 tox-2 49.7 | IEC-6 cytotox cf 62.0
CC1CCCN(C(=O)c2ccc3c(c2)OCO3)C1 (stereo unspecified)	none (no result: Ba/F3 V617F tox, BaF3 tox, APP transl inh)
CCCCCCCCn1ccc(=N)cc1	Ba/F3 V617F tox 98.7, IEC-6 tox-1 42.8, KLF5 inhibitor 68.2, BaF3 tox 90.5 (no result: APP transl inh) | KLF5 inh confirm inactive | IEC-6 tox-2 47.5 | IEC-6 cytotox cf 43.4
Cc1cccc(-n2c3nc(=O)[nH]c(=O)c-3cc3cc([N+](=O)[O-])ccc32)c1	none
CCCC1=Nc2cc(C(=O)NCCCOCC)ccc2Sc2ccccc21	Ba/F3 V617F tox 93.4, IEC-6 tox-1 97.2, KLF5 inhibitor 80.4, BaF3 tox 91.0, APP transl inh 96.7 | KLF5 inh confirm 86.2 | IEC-6 tox-2 71.4 | IEC-6 cytotox cf 73.8
CCOc1ccccc1NC(=O)Cn1nnc(C(=O)NCc2ccco2)c1N	Ba/F3 V617F tox 87.0, IEC-6 tox-1 86.9, KLF5 inhibitor 76.3, BaF3 tox 85.6, APP transl inh 96.0 | KLF5 inh confirm 88.1 | IEC-6 tox-2 63.8 | IEC-6 cytotox cf 58.2
COc1ccccc1C(NC(C)=O)c1cc(Cl)c2cccnc2c1O (stereo unspecified)	IEC-6 tox-1 61.0, KLF5 inhibitor 73.0 (no result: Ba/F3 V617F tox, BaF3 tox, APP transl inh) | KLF5 inh confirm 71.0 | IEC-6 tox-2 81.1 | IEC-6 cytotox cf 42.8
COC(=O)c1ccccc1NC(=O)CNc1cc(Cl)ccc1N1CCOCC1	none
O=[N+]([O-])c1cc(CN2CCN(c3ccccc3)CC2)c(O)c2ncccc12	Ba/F3 V617F tox 74, IEC-6 tox-1 52, KLF5 inhibitor 76, BaF3 tox 76, APP transl inh 80 | KLF5 inh confirm 89 | IEC-6 tox-2 77
CCn1c(C)nc2cc(-c3nc4n(n3)Cc3ccccc3-4)ccc21	Ba/F3 V617F tox 48, IEC-6 tox-1 33, KLF5 inhibitor 112, BaF3 tox 42, APP transl inh 85 | KLF5 inh confirm 110 | IEC-6 tox-2 39 | IEC-6 cytotox cf 43
CCOc1ccc(CN(C)C(=O)CNC(=O)c2ccc3ccccc3c2)cc1OC	none (no result: Ba/F3 V617F tox, BaF3 tox, APP transl inh)
CCn1c2ccccc2c2nnc(SCC(=O)Nc3c(C)n(C)n(-c4ccccc4)c3=O)nc21	none
COc1ccc(-n2nnnc2-c2cccc(OC)c2)cc1	Ba/F3 V617F tox 77.8, IEC-6 tox-1 84.5, KLF5 inhibitor 76.6, BaF3 tox 71.4, APP transl inh 91.3 | KLF5 inh confirm 85.9 | IEC-6 tox-2 58.4 | IEC-6 cytotox cf 58.9
CCn1c(CC(=O)Nc2ccccc2)nnc1SCC(=O)Nc1nnc(C)s1	none (no result: Ba/F3 V617F tox, BaF3 tox, APP transl inh)
Cc1ccccc1COC(=O)c1cc([N+](=O)[O-])ccc1N1CCOCC1	none (no result: Ba/F3 V617F tox, BaF3 tox, APP transl inh)
CCN(c1ccccc1)S(=O)(=O)c1ccc(NC(=O)c2nc(S(C)(=O)=O)ncc2Cl)cc1	IEC-6 tox-1 100 (no result: Ba/F3 V617F tox, BaF3 tox, APP transl inh) | IEC-6 cytotox cf inactive
CCN(CC)Cc1nc2c(c(=O)[nH]1)C(CC)(CC)Cc1ccccc1-2	none (no result: Ba/F3 V617F tox, BaF3 tox, APP transl inh)
Cc1ccc(-c2csc(=Nc3cccnc3)n2CCCn2ccnc2)cc1C	none
Cc1c(Cl)c([N+](=O)[O-])nn1Cc1ccc(C(=O)Nc2ccc(Cl)cn2)o1	none
CCCCCCCCC[n+]1cccc2c3ccccc3ccc21	Ba/F3 V617F tox 101, IEC-6 tox-1 60, KLF5 inhibitor 75, BaF3 tox 92 | KLF5 inh confirm 71 | IEC-6 tox-2 39 | IEC-6 cytotox cf 72
CC/C(=N\NC(=O)c1nnn(-c2nonc2N)c1-c1cccs1)c1ccccc1	none (no result: Ba/F3 V617F tox, BaF3 tox, APP transl inh)
Nc1ccc(-c2nc3ccc(C(=O)O)cc3s2)cc1	KLF5 inhibitor 109, APP transl inh 67 | KLF5 inh confirm 105 | IEC-6 tox-2 inactive
O=C1C(Nc2ccc(O)cc2)=C/C(=N/S(=O)(=O)c2cccs2)c2ccccc21	Ba/F3 V617F tox 87, IEC-6 tox-1 102, KLF5 inhibitor 67, BaF3 tox 101, APP transl inh 54 | KLF5 inh confirm 114 | IEC-6 tox-2 102 | IEC-6 cytotox cf 103
COc1cccc(C2C3=C(Nc4[nH]n(-c5ccccc5)c(=O)c42)c2ccccc2C3=O)c1 (stereo unspecified)	none
CCOc1ccc(C2=Nn3c(nnc3-c3ccccc3OC)SC2)cc1	Ba/F3 V617F tox 96, IEC-6 tox-1 96, KLF5 inhibitor 82, BaF3 tox 93, APP transl inh 95 | KLF5 inh confirm 94 | IEC-6 tox-2 84 | IEC-6 cytotox cf 83
O=C(Nc1cccc([N+](=O)[O-])c1)Nc1ccc2c(c1)OCCO2	none
CCc1ccc(S(=O)(=O)/N=C2\C=C(Nc3ccc(O)cc3)C(=O)c3ccccc32)cc1	IEC-6 tox-1 102, KLF5 inhibitor 96 (no result: Ba/F3 V617F tox, BaF3 tox, APP transl inh) | KLF5 inh confirm 69 | IEC-6 tox-2 60 | IEC-6 cytotox cf 67
CCOC(=O)c1[nH]c(C)c(C(=O)Nc2cc(Cl)ccc2C)c1C	Ba/F3 V617F tox 73.6, IEC-6 tox-1 82.0, KLF5 inhibitor 71.8, BaF3 tox 73.2, APP transl inh 95.4 | KLF5 inh confirm 67.7 | IEC-6 tox-2 61.2 | IEC-6 cytotox cf 63.1
COCCNC(=S)N(CCc1c(C)[nH]c2ccc(F)cc12)Cc1ccco1	none (no result: Ba/F3 V617F tox, BaF3 tox, APP transl inh)
CN(Cc1cnccn1)Cc1nc(Cc2cccc(F)c2)no1	none
O=C(N/N=C/c1cc(Br)ccc1O)Nc1ccccc1	none
CCN(CC)c1ccc2c(cc1=O)[C@@H](NC)CCc1cc(OC)c(OC)c(OC)c1-2	IEC-6 tox-1 85, KLF5 inhibitor 70 (no result: Ba/F3 V617F tox, BaF3 tox, APP transl inh) | KLF5 inh confirm 92 | IEC-6 tox-2 81 | IEC-6 cytotox cf 76
O=[N+]([O-])c1ncccc1OCc1ccc(Br)cc1F	none (no result: Ba/F3 V617F tox, BaF3 tox, APP transl inh)
COc1ccc(S(=O)(=O)/N=C2\C=C(Nc3ccc(O)cc3)C(=O)c3ccccc32)cc1	IEC-6 tox-1 101.1, KLF5 inhibitor 103.9 (no result: Ba/F3 V617F tox, BaF3 tox, APP transl inh) | KLF5 inh confirm 113.6 | IEC-6 tox-2 101.8 | IEC-6 cytotox cf 99.7
O=C(c1ccc(Br)cc1)c1cc([N+](=O)[O-])ccc1N1CCCCC1	Ba/F3 V617F tox 83, IEC-6 tox-1 87, KLF5 inhibitor 84, BaF3 tox 79, APP transl inh 95 | KLF5 inh confirm 82 | IEC-6 tox-2 63 | IEC-6 cytotox cf 60
